High-throughput results deposited in PubChem BioAssay by several laboratories.
The list is not random: actives were taken first. Their share in the collection is about 2.9%.
CRFR2-BP ag: CRF-BP/CRF-R2 complex agonism. HEK293 CRF-R2/CRF-BP, calcium dye fluorescence (FLIPR); percent of saturating CRF peptide response. activation, % at 13.2 µM. actives 0.46% (n = 350,000). AID 588473;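 active = activation of at least 50%, plus an integration ratio under a set limit after plate pattern correction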;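 also: plate controls were neutral control wells without compound for no effect and CRF at EC100 for full effect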
MEKK3 PB1 HTS: raises or lowers MEK5 binding to the human MEKK3 PB1 domain. Q99759. bead-based flow cytometry, Alexa488-MEK5 binding to MEKK3; actives lie on both sides; 0 = blocked by unlabeled MEK5, 100 = vehicle. binding response (% of control), % at 10 µM. actives 1.4% (n = 290,000). AID 1529;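 active = binding response more than 3 SD above or below the average of its plate-row segment, actives on both sides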;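 also: Alexa488 bead fluorescence after subtracting the streptavidin-only scavenger bead signal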
MEKK2 WT-MEK5: raises or lowers MEK5 binding to wildtype human MEKK2 PB1 domain; bead flow cytometry, Alexa488-MEK5 binding to MEKK2 WT; actives lie on both sides; binding response (% of control), % at 10 µM; actives 1.1% (n = 290,000); AID 1531; in the data active = binding response below about 67% or above about 130%
MEKK2 mut-MEK5: signal of MEK5 binding to mutant human MEKK2 PB1 domain. bead flow cytometry, Alexa488-MEK5 binding to MEKK2 mutant. percent response, % at 10 µM. actives 0.35% (n = 290,000). AID 1530; in the data active = percent response above about 24%, passing the limit was not always enough
CRFR2-BP antag: CRF-BP/CRF-R2 complex antagonism; HEK293 CRF-R2/CRF-BP, CRF-induced calcium fluorescence; inhibition, % at 11.8 µM; actives 0.59% (n = 350,000);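 active = inhibition of the ligand-induced calcium signal above about 50% at the single tested concentration, limit read from the data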
ABCB6 inh MLPCN: blocks the human ABCB6 transporter; actives 0.19% (n = 360,000); fluorescence ratio to DMSO, % at 10 µM; K562-ABCB6 porphyrin accumulation, flow cytometry, 1 h; hits give low values;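 active = fluorescence ratio to DMSO below 75%, the collection mean minus 3 SD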;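 also: signal is porphyrin accumulated inside mitochondria; 100% equals median channel fluorescence of DMSO control wells; lower ratio means ABCB6 inhibition with less porphyrin fluorescence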
MEKK2wt confirm: raises or lowers MEK5 binding to wildtype human MEKK2, retest; bead flow cytometry, Alexa488-MEK5 binding to MEKK2 WT; actives lie on both sides; shares compounds with MEKK3 PB1 HTS; AID 1892; binding response (% of control), % at 10 µM; actives 2.4% (n = 5,900); in the data active = binding response below about 16% or above about 210%; inactive = in between
MEKK2mut confirm: signal of MEK5 binding to mutant human MEKK2, retest; AID 1893; actives 2% (n = 5,900); bead flow cytometry, Alexa488-MEK5 binding to MEKK2 mutant; percent response, % at 10 µM; shares compounds with MEKK3 PB1 HTS; in the data active = percent response mostly above about 71%, no sharp cut-off; inactive = mostly below about 38%;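 also: higher means compound restores mutant binding toward wildtype level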
MEKK3 confirm: MEKK3-MEK5 PB1 inhibition, single concentration confirmation; shares compounds with MEKK3 PB1 HTS; bead flow cytometry, Alexa488-MEK5 binding to MEKK3; hits give low values; binding response (% of control), % at 10 µM; actives 1.8% (n = 5,900); AID 1894;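 active = binding response below 72% of control, or above a set upper limit, though filed actives all read lower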;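 also: 100% = DMSO only wells and 0% = binding blocked by excess unlabeled MEK5; lower values mean stronger disruption of MEK5 binding to MEKK3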
Numbers without * were called inactive; x = no result shown; [ ] = dose if it differs, or a comment.

SMILES	CRFR2-BP ag	MEKK3 PB1 HTS	MEKK2 WT-MEK5	MEKK2 mut-MEK5	CRFR2-BP antag	ABCB6 inh MLPCN	MEKK2wt confirm	MEKK2mut confirm	MEKK3 confirm
CCOC(=O)c1cc2nc(-c3ccccc3)cc(C)n2n1	2	100	105	9	16	101	x	x	x
Cc1cccc(N(C(=O)c2snc(C(N)=O)c2N)C(C(=O)NC2CCCC2)c2ccco2)c1 (stereo not drawn)	0	104	98	-7	4	101	x	x	x
CCCCn1c(=N)n(CC(=O)c2ccc([N+](=O)[O-])cc2)c2ccccc21	x	106	115	2	x	x	x	x	x
CC(C(=O)NCCN1C(=O)S/C(=C\c2cccs2)C1=O)N1C(=O)c2ccccc2C1=O (stereo not drawn)	0	146*	107	0	10	96	92	-8	92
CCn1c(C)nc2cc(C(=O)N/N=C/c3ccc(O)cc3)ccc21	1	102	100	1	-14	102	x	x	x
CC(C)(C)CC(=O)Nc1cc(S(=O)(=O)N2CCCCCC2)ccc1Cl	6	104	97	1	7	102	x	x	x
Cc1cc(C)cc(NC(=O)CN2CCC(NC(=O)c3ccccc3F)CC2)c1	-7	104	135*	8	40	98	117	6	101
COc1ccc(OC)c(-c2csc(NC(=O)CSc3ccc(Br)cc3)n2)c1	6	114	127	18	17	102	x	x	x
O=C1c2ccc(-c3ccc(Cl)c(C(F)(F)F)c3)cc2S(=O)(=O)c2cccc(C(=O)N3CCN(c4ccc(Cl)cn4)CC3)c21	1	x	x	x	12	100	x	x	x
O=C(Nc1cccc(S(=O)(=O)N2CCCCC2)c1)c1ccc2ncsc2c1	-1	86	59*[inhibitor]	-10	-17	96	107	-2	102
CC1(C)CC(=O)c2cnc(NC3CC3)nc2C1	3	129*	113	1	5	100	94	-6	100
Cc1csc(SCC(=O)Nc2sccc2C(N)=O)n1	0	2.0*[inhibitor]	1.0*[inhibitor]	-16	0	96	95	-3	101
Cc1cc(C(=O)Nc2ccc(N3CCCC3)c(Cl)c2)ccc1[N+](=O)[O-]	-1	135*	130	2	2	87	110	-2	103
Cc1ccc(C)c(Cn2nnc3c(=O)[nH]c(C4CCCN(S(=O)(=O)Cc5ccccc5)C4)nc32)c1 (stereo not drawn)	0	96	92	-6	10	99	x	x	x
CCS(=O)(=O)c1nc(S(=O)(=O)c2ccc(C)cc2)c(N2CCOCC2)s1	0	99	97	-1	-16	100	x	x	x
C=CCOc1ccc(/C=C/C(=O)N2CCCN(S(=O)(=O)c3c(C)noc3C)CC2)cc1	-2	x	x	x	13	101	x	x	x
COc1cccc(-c2nc(CS(=O)(=O)CC(=O)N3CCc4ccccc4C3)c(C)o2)c1	-3	1.0*[inhibitor]	-3.0*[inhibitor]	-19	-20	98	101	1	103
O=C(CCNC(=O)N1CC(=O)Nc2ccccc21)Nc1ccc(Br)cc1F	0	100	104	2	8	100	x	x	x
O=C(c1ccc(Cl)c(S(=O)(=O)N2CCCC2)c1)N1CCCC(C(F)(F)F)C1 (stereo not drawn)	1	x	x	x	5	101	x	x	x
COc1nc(C)nc2c1ccc1ccccc12	2	136*	104	2	-4	102	98	-4	104
CC(C)(C)S(=O)(=O)c1ccccc1C(=O)O	0	102	104	4	-5	100	x	x	x
